# Screens from PubChem.
# Sampled rows, rich in hits. Any-hit rate of the full collection: about 1.6%.
# NPR2 activator – human GC-B receptor activators, primary screen, HEK293 GC-B cells, cGMP TR-FRET, EC30 CNP. Atrial natriuretic peptide receptor 2 (Homo sapiens), P20594. 0% at EC30 CNP, 100% saturating CNP. activation, % at 10 µM. 0.11% of 370,000 active. AID 1920062, 2024;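 active = activation at 10 µM reaching about 35% in either raw or pattern-adjusted values, limit read from the data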
# NPR1 activator – GC-A stimulated cGMP production enhancers – HEK293 GC-A cells, cGMP TR-FRET, EC30 ANP, primary screen | 0% at EC30 ANP, 100% saturating ANP | activation, % at 10 µM | 0.14% of 370,000 active; in the data active = activation above about 40%
# PG9 binder – binders of HIV-1 gp120 antibody PG9, primary screen, biochemical, TR-FRET. TR-FRET gp120-PG9 antibody binding. inhibition, % at 6.7 µM. 0.43% of 360,000 active; in the data active = inhibition above about 8.5%
# NR1D1 modulator – modulators of Rev-erb alpha DNA binding, primary screen, biochemical, FITC-DNA, fluorescence polarization, uHTS | activity, % at 10 µM | 0.79% of 370,000 active | Nuclear receptor subfamily 1 group D member 1 (Homo sapiens), P20393 | Rev-erbα–FITC-DNA binding, 90 min;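 active = activity above about 14%, limit read from the data; passing the limit was not always enough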;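 also: 0% = DMSO wells with 35 nM protein and 100% = DMSO wells with 750 nM protein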
# Target sequence (P20393 whole entry, looked up): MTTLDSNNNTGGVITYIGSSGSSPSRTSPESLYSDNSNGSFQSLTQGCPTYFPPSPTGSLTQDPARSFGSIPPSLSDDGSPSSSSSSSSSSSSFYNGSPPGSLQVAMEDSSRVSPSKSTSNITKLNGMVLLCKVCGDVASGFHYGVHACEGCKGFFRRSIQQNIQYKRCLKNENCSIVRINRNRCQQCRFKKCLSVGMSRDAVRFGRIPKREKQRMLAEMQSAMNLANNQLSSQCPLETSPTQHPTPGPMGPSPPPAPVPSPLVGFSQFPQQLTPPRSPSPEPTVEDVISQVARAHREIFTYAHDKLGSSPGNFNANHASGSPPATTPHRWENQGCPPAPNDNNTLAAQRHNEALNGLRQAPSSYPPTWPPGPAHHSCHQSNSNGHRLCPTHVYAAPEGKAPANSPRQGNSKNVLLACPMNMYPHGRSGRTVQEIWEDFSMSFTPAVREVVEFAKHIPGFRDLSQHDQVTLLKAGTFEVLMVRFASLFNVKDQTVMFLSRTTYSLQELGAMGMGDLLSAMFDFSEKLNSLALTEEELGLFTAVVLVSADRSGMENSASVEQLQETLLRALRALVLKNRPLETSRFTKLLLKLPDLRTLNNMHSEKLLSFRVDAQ
# V-ATPase pH – regulators of yeast V-ATPase proton pumping, primary screen, pHLuorin cytosolic pH fluorescence | AID 504577, 2011 | 0.37% of 350,000 active | S. cerevisiae | response, % at 10 µM; in the data active = response mostly above about 7.3%, no sharp cut-off; inactive = mostly below about 5.4%; also: actives read high
# PG9 bind confirm – binders of anti-gp120 antibody PG9, confirmation, biochemical, TR-FRET; shares compounds with PG9 binder; TR-FRET PG9 antibody binding; inhibition, % at 6.7 µM; 90% of 1,500 active; AID 651571, 2012; in the data active = inhibition above about 9%
# PGV04 Ab binding – binders of control antibody PGV04, counter-screen for PG9 antibody binder project, biochemical, TR-FRET, distinct HIV envelope site; inhibition, % at 6.7 µM; 95% of 1,500 active; shares compounds with PG9 binder; AID 651604, 2012; TR-FRET PGV04 antibody-gp120 binding; in the data active = inhibition above about 9.5%
# PG9 binder DR – small-molecule binders of antibody PG9, dose response, biochemical, TR-FRET, HIV-1 gp120 antibody. shares compounds with PG9 binder. TR-FRET PG9 antibody-gp120 binding inhibition. IC50, µM. 95 tested, under 10 active; in the data active = IC50 below about 10 µM
# PGV04 binding DR – binders of control antibody PGV04, dose response, counter-screen for PG9 antibody binder project, biochemical, TR-FRET, distinct HIV envelope site | TR-FRET binding to control antibody PGV04 | 20% of 95 active | shares compounds with PG9 binder | IC50, µM | AID 651937, 2012
# PG126 binding DR – binders of control antibody PG126, dose response, counter-screen for PG9 antibody binder project, biochemical, TR-FRET, distinct HIV envelope site. shares compounds with PG9 binder. IC50, µM. 20% of 95 active. AID 651939, 2012. TR-FRET binding to antibody PG126, counterscreen
# Active calls of the source: *; · = no result shown. Rule as the data show it, unless noted: active = IC50 below about 9 µM; inactive = the rest.
SMILES,NPR2 activator,NPR1 activator,PG9 binder,NR1D1 modulator,V-ATPase pH,PG9 bind confirm,PGV04 Ab binding,others
O=C(Nc1ccc(Nc2ccccc2)cc1)c1ccc(Cl)cc1,-3.7,7.3,-0.9,2.5,0.2,·,·,
Cc1cc(NC(=O)c2ccc(NS(=O)(=O)c3ccccc3)cc2)no1,9.0,-1.3,·,-4.0,·,·,·,
COC(=O)c1cc(-c2ccc(F)c(Cl)c2)c(=O)n2c1CCC2,-3.9,1.9,·,-6.5,·,·,·,
CC(=O)c1ccc(NC(=O)COC(=O)c2ccccc2N=Nc2ccc(N(C)C)cc2)cc1,4.5,9.7,-1.4,19.9,-1.9,·,·,
O=C(O)c1cccc(N2C(=O)c3cc4cccc(Br)c4cc3C2=O)c1,7.9,9.2,14.0*,5.5,-2.4,16.1*,21.6*,
CC(=O)c1c(C)[nH]c(C(=O)Nc2ccc(C)cc2Br)c1C,-0.4,1.1,10.3*,0.3,4.8,8.0,10.9*,
Cc1nnc(NC(=O)c2ccc(-c3ccc(Cl)cc3)o2)s1,-1.0,1.2,11.1*,4.7,2.2,12.7*,27.1*,
COc1ccc(-c2cn3nc(SCC(=O)NC4CCCCC4)ccc3n2)cc1,-3.3,-0.4,33.0*,-2.3,-6.7,61.9*,75.2*,
O=C(/C=C1\OCc2ccccc21)OCc1ccccc1,5.9,0.0,0.2,-3.0,·,·,·,
Cc1cccc(CC2S/C(=N/c3cccc(C)n3)NC2=O)c1 (stereo unspecified),-4.8,-3.3,12.9*,15.5,2.9,18.0*,23.9*,
Cc1ccccc1NC(=O)CCC(=O)OCC(=O)c1ccc(-c2ccccc2)cc1,-3.8,5.3,12.9*,0.1,6.0,13.1*,23.9*,
Cc1cccc(C(=O)OCC(=O)N2c3ccccc3CC2C)c1C (stereo unspecified),3.2,2.6,-0.1,-1.8,-1.2,·,·,
Cc1cc(N=Cc2c(O)ccc3ccccc23)no1,5.2,-1.9,1.9,1.4,1.9,·,·,
O=C(NCCc1ccccc1)c1ccc2c(c1)S(=O)(=O)c1ccccc1C2=O,1.6,0.0,-1.7,1.4,-3.7,·,·,
C/C(=N/NC(=O)c1cccnc1)c1cccc(O)c1,-11.8,0.4,·,-6.1,·,·,·,
CN(C)c1ccc(C(=O)NC2CCCCN(Cc3ccc(Cl)cc3)C2=O)cc1 (stereo unspecified),3.3,-0.1,·,2.2,·,·,·,
Cc1cccc2cc(CN(Cc3ccco3)C(=O)c3ccncc3)c(=O)[nH]c12,5.5,-6.0,9.3*,-0.7,0.2,8.1,10.1*,
CCOC(=O)CNC(=O)Cc1ccc(Cl)cc1,-1.0,0.0,-0.3,-2.6,-0.1,·,·,
Cc1ccc(-c2nc3c(Br)cc(C)cn3c2Cc2cccc(Cl)c2)cc1,-3.4,-3.7,4.6,11.6,·,·,·,
COc1cc(NC(=O)c2cc3ccccc3o2)c(OC)cc1Cl,-1.8,-6.2,20.2*,16.3,2.4,18.1*,34.1*,
CC(OC(=O)/C(C#N)=C/c1ccc(N(C)C)cc1)C(=O)NCc1ccco1 (stereo unspecified),1.8,13.8,10.1*,3.5,-78.9,16.5*,24.1*,
COCC1CN(CCc2ccc(F)cc2)S(=O)(=O)c2c(OCCN3C(=O)[C@@H]4[C@H](C3=O)[C@@H]3C=C[C@H]4C3)cccc2O1 (stereo partly specified),4.0,-6.8,2.1,0.1,·,·,·,
CNc1nn(-c2cccc(Cl)c2)nc1N,0.8,4.5,21.4*,1.1,-3.3,21.5*,27.0*,
CCc1ccc(-n2c(SCC(=O)c3ccc4c(c3)NC(=O)CO4)nc3ccccc3c2=O)cc1,1.2,-3.8,1.2,13.5,3.4,·,·,
COc1ccc(OC)c(NC(=O)CSc2nncc3ccccc23)c1,0.6,0.8,12.8*,2.4,6.9,8.3,10.0*,
SMILES,NPR2 activator,NPR1 activator,PG9 binder,NR1D1 modulator,V-ATPase pH,PG9 bind confirm,PGV04 Ab binding,others
O=C(Nc1ccccc1)c1ccc(COc2ccccc2)cc1,7.8,4.2,13.0*,4.1,-0.5,11.9*,16.1*,
C=CCNC(=O)N1CCC(c2nc3ccc(Cl)cc3[nH]2)CC1,-9.8,-0.3,·,-1.9,·,·,·,
O=c1[nH]c(SCc2nc3ccccc3n2Cc2ccccc2)nc2ccccc12,-1.6,-0.2,12.9*,3.2,2.0,23.7*,30.0*,
O=C(CSc1ncnc2c1cnn2Cc1ccccc1)Nc1ccc2c(c1)OCCO2,3.2,-0.2,-0.2,-1.0,-0.4,·,·,
NS(=O)(=O)c1ccc(NC(=O)COC(=O)c2cn(-c3ccccc3)nc2-c2ccc(F)cc2)cc1,-5.7,-5.3,9.0*,4.0,-1.2,16.4*,24.3*,
Cc1cc(NC(=O)c2ccc3c(c2)C(=O)N(CCC(C)C)C3=O)no1,0.3,-6.4,11.9*,-2.5,0.1,6.7,7.9,
CCc1cc2cc(C(=O)N3CCN(Cc4ccccc4)CC3)sc2s1,-7.7,12.9,-0.3,-11.2,-1.7,·,·,
C[C@H](NC(=O)C[C@@H]1CC[C@H]2[C@@H](COC[C@H](O)CN2Cc2ccc(C(F)(F)F)cc2)O1)c1ccccc1,0.1,1.6,8.8*,1.4,·,14.0*,18.7*,
Cc1ccc(C2/C(=C(\O)c3ccc4c(c3)OCCO4)C(=O)C(=O)N2Cc2cccnc2)cc1 (stereo unspecified),4.5,13.4,27.4*,9.7,-0.6,38.4*,46.6*,
CCCc1nc2ccccc2c(=O)n1CC(=O)c1ccccc1,4.9,-0.7,-2.5,-2.0,0.6,·,·,
Cc1ccc(NC(=O)c2ccc(CS(=O)(=O)Cc3ccccc3C)o2)c(C)c1,10.2,-1.5,·,4.1,·,·,·,
